14 compounds from PubChem BioAssay (NCATS) can be followed below.

SMILES strings stand for the structures. Records with an inconclusive call do not appear. Activity calls are given as the source filed them. Unless noted, calls come from the whole dose curve; as a rule, active = well fitted inhibition curve with a large enough effect; inconclusive = small, poorly fitted or top-dose-only effect; inactive = no such curve, though single readings can be large or run the other way.

The nature of experiment [1]: qHTS profiling of the MIPE4 collection as inhibitors of Plasmodium falciparum (DD2) proliferation (Rep 2) (AID 743346; call rule not given here). The note with it: P. falciparum Dd2 in erythrocytes, SYBR Green DNA, 72 h; at 28.5 µM unless noted. The procedure, abridged: (§1)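 Erythrocytes infected with P. falciparum (0.3% parasitemia, 2.5% hematocrit) incubated with compounds 72 h at 37 C, 5% CO2. Lysis with saponin/Triton buffer containing SYBR Green I, overnight at room temperature in the dark; DNA fluorescence (485/535 nm) normalised to 0.29 uM artemisinin and DMSO.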
In general terms: In qHTS, concentration-response curves come from the screen itself.

Experiment [2] is described as follows: qHTS profiling of the MIPE4 collection as inhibitors of Plasmodium falciparum (HB3) proliferation (AID 743347; call rule not given here;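 note: plate controls were DMSO vehicle wells for no effect and artemisinin wells for full effect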). The following applies: P. falciparum HB3 in erythrocytes, SYBR Green DNA, 72 h; at 28.5 µM unless noted. A digest of the protocol:
as §1

Experiment [3] in a line: High-throughput drug toxicity screening in the BPDCN cell line Gen2.2 (AID 1224824; call rule not given here;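 note: cells exposed to compounds for 48 h before reading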). The note with it: Gen2.2 BPDCN cells; at 45.8 µM (top of the series) unless noted. The procedure, abridged:
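Gen2.2 cells, 500 per well in phenol red-free RPMI with 10% FBS, exposed to compounds 48 h at 37 C, 5% CO2; viability by CellTiter-Glo luminescence. Percent activity scaled to DMSO (100%) and 9.2 uM bortezomib final (0%).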

Experiment [4] is described as follows: High-throughput drug toxicity screening in the BPDCN cell line Cal-1 (AID 1224825; call rule not given here). The note with it: Cal-1 BPDCN cell viability, qHTS; at 45.8 µM (top of the series) unless noted. A digest of the protocol: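 500 Cal-1 cells/well, RPMI + glutamine + 10% FBS (phenol red-free); cpd added by pin tool; 48 h, 37C, 5% CO2; CTG 15 min RT, lumi read. Normalised: DMSO 100%, bortezomib 9.2 uM 0%.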

A short description of experiment [5]: qHTS assay for measurement of the activity of small molecule inhibitors on Zika virus induced Caspase-3 activity in human iPSC derived neural progenitor cells (hNPCs) (AID 1224857). Note: % of control where 0% means no effect; nearly all actives have a fitted effect of over 65% in size. The procedure, abridged: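 After overnight (16–20 h) culture at 350 cells/well, hNPCs get compound, then ZIKV 2 FFU/cell one hour later. Six hours on, Caspase-Glo 3/7 is added and luminescence measured.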

Experiment [6] can be described thus: qHTS assay for measurement of the activity of small molecule inhibitors on Zika virus induced Caspase-3 activity in human astrocytoma cells (AID 1224859).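 Note: plate controls were ZIKV-infected untreated cells for no effect and uninfected cells for full effect.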 The procedure, abridged:
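Inhibition of Zika-induced caspase-3/7 activity: SNB-19 cells, 1 h compound pretreatment, ZIKV 2 FFU/cell for 6 h at 37 C, Caspase-Glo luminescence read-out.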

A short description of experiment [7]: qHTS Screen of the MIPE 4.0 Collection Against Ewings Sarcoma (RDES) (AID 1259252). Note: nearly all actives have a fitted effect of over 35% in size. Note: potency is the fitted concentration of half-maximal effect. The procedure, abridged:
(§2)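 CellTiter-Glo luminescence after 48 h compound exposure (titration) gave viability; percent activity used DMSO-treated cells as no inhibition and medium-only wells as full inhibition. Cells grown in RPMI/5% FBS, dosed 4 h post-seeding.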

A short description of experiment [8]: qHTS Screen of the MIPE 4.0 Collection Against Ewings Sarcoma (TC71) (AID 1259253). Note: nearly all actives have a fitted effect of over 40% in size. Note: potency is the fitted concentration of half-maximal effect. A digest of the protocol: as §2
Experiment [9] can be described thus: qHTS Screen of the MIPE 4.0 Collection Against Ewings Sarcoma (EW8) (AID 1259255).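 For viability: 100% = DMSO-treated cells and 0% = medium-only wells without cells.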 Note: nearly all actives have a fitted effect of over 35% in size. Note: potency is the fitted concentration of half-maximal effect. The procedure, abridged: as §2
Experiment [10] is described as follows: qHTS Screen of the MIPE 4.0 Collection Against Ewings Sarcoma (TC32) (AID 1259256). Note: nearly all actives have a fitted effect of over 45% in size. Note: potency is the fitted concentration of half-maximal effect. The procedure, abridged:
as §2

Regarding `CN(C)CC(=O)N1CCC(c2ccc(NC(=O)c3ncc(C#N)[nH]3)c(C3=CCCCC3)c2)CC1`, in experiment [1], the parasite growth, % of control (lower = inhibition) was found to be 12.3%. In addition, the growth, % of control in [2] was found to be 9.47%. The cell viability, % of control (lower = more cytotoxic) in [3] stood at 168%. Besides, the viability (% of control) in [4] was found to be 28.6%. The Potency result in experiment [5] and in experiment [6] was “inactive” in each case. Moreover, the Potency in [7] was 13200 nM (active); in experiment [8], 16600 nM (active); in [9], 18700 nM (active); in experiment [10] it was 20900 nM (active).

Consider `OCC(O)C(O)C(O)CO` (centres undefined), for which the parasite growth, % of control (lower = inhibition) in [1] is 114%. The compound also returned a growth, % of control in experiment [2] of 95.9%. Also, the cell viability, % of control (lower = more cytotoxic) in [3] worked out at 59.2%. The viability (% of control) in experiment [4] was found to be 66.8%. For the same compound, the Potency entry in experiment [5], in experiment [6], in [7], in experiment [8], in [9] and in [10] was “inactive” each time.

On to `CCNC(=O)c1cc2c(-c3cc(OCCN4CCCC4)c(Cl)cc3Cl)nc(N)nc2s1`, for which, in experiment [1], the parasite growth, % of control (lower = inhibition) amounted to 25.1%. The compound also displayed a growth, % of control in experiment [2] of 5.43%. For the same compound, the cell viability, % of control (lower = more cytotoxic) in experiment [3] came to 13.8%. Besides, the viability (% of control) in experiment [4] amounted to 13.8%. Moreover, the Potency entry in experiment [5] and in experiment [6] was “inactive” each time. The Potency is 1180 nM (active) in experiment [7], 1320 nM (active) in experiment [8], 1180 nM (active) in experiment [9] and 590 nM (active) in experiment [10].

As to `CN(C)CCN1C(=O)c2cccc3cc(N)cc(c23)C1=O`, the parasite growth, % of control (lower = inhibition) in experiment [1] is 10.8%. In experiment [2], this compound yielded a growth, % of control of 9.26%. Moreover, the cell viability, % of control (lower = more cytotoxic) in experiment [3] is 5.29%. Further, in experiment [4], the viability (% of control) worked out at 4.08%. For the same compound, the Potency entry in experiment [5], in experiment [6] and in experiment [10] was “inactive” each time. For the same compound, the Potency in experiment [7] was 16600 nM (active); in experiment [8] it was 14800 nM (active); in experiment [9], 1660 nM (active).

With `Cc1cnc(Nc2ccc(N3CCN(C)CC3)cc2)nc1Nc1cccc(S(=O)(=O)NC(C)(C)C)c1`, in experiment [1], the parasite growth, % of control (lower = inhibition) stood at 12.4%. The growth, % of control in experiment [2] was 3.11%. The cell viability, % of control (lower = more cytotoxic) in experiment [3] was 2.75%. The viability (% of control) in experiment [4] was 1.93%. In addition, the Potency result in experiment [5] and in experiment [6] was “inactive” in each case. The Potency in experiment [7] is 2640 nM (active); in experiment [8], 2640 nM (active); in experiment [9], 2090 nM (active); in experiment [10], 2350 nM (active).

Take `CC1(C)[C@H](O[C@H]2O[C@H](C(=O)O)[C@@H](O)[C@H](O)[C@H]2O[C@@H]2O[C@H](C(=O)O)[C@@H](O)[C@H](O)[C@H]2O)CC[C@@]2(C)[C@H]1CC[C@]1(C)[C@H]2C(=O)C=C2[C@H]3C[C@@](C)(C(=O)O)CC[C@]3(C)CC[C@]21C`: the parasite growth, % of control (lower = inhibition) in experiment [1] worked out at 85.7%. Besides, in [2], the growth, % of control was 109%. Further, the cell viability, % of control (lower = more cytotoxic) in [3] came out at 153%. Further, the viability (% of control) in [4] is 125%. The Potency result in [5], in [6], in experiment [7], in experiment [8], in [9] and in [10] was “inactive” each time.

As for `CCC(C=C[C@@H]1OC(=O)C=C[C@H]1C)=C[C@H](C)CC=CC(C)=C[C@@H](C)C(=O)[C@@H](C)[C@H](O)[C@@H](C)CC(C)=CC(=O)O`, the parasite growth, % of control (lower = inhibition) in experiment [1] is 106% [at 1.06 µM]. For the same compound, in [2], the growth, % of control stood at 577% [at 1.06 µM]. Also, in [3], the cell viability, % of control (lower = more cytotoxic) worked out at 5.63% [at 1.72 µM]. The viability (% of control) in [4] came out at 5.92% [at 1.72 µM]. Further, the activity change, negative = inhibition in experiment [5] was 14.9% [at 1.73 µM] (inactive); in experiment [6], 5.61% [at 1.73 µM] (inactive). Also, the Potency in experiment [7] was 22 nM (active); in experiment [8] it was 22 nM (active); in [9] it was 15.6 nM (active); in [10], 13.9 nM (active).

Regarding `Cn1cc(C=CC(=O)c2cccc(F)c2)cc1C=CC(=O)NO`, the parasite growth, % of control (lower = inhibition) in [1] was 56.3%. Further, the growth, % of control in experiment [2] came to 99.1%. In addition, the cell viability, % of control (lower = more cytotoxic) in experiment [3] was found to be 7.04%. In addition, in [4], the viability (% of control) amounted to 4.87%. Besides, the Potency result in [5] and in [6] was “inactive” throughout. The Potency in experiment [7] is 23500 nM (active); in [8] it was 18700 nM (active); in [9], 16600 nM (active); in experiment [10], 20900 nM (active).

Consider `C[C@@]12C(=O)OC(=O)[C@@]1(C)C1CCC2O1`, for which the parasite growth, % of control (lower = inhibition) in experiment [1] is 13.5%. In experiment [2], this compound registered a growth, % of control of 7.05%. Further, the cell viability, % of control (lower = more cytotoxic) in [3] was found to be 5.4%. For the same compound, in experiment [4], the viability (% of control) came out at 3.87%. The Potency result in experiment [5] and in experiment [6] was “inactive” each time. In addition, the Potency in [7] is 2640 nM (active); in [8] it was 4180 nM (active); in experiment [9], 2640 nM (active); in [10], 2640 nM (active).

For the compound `COc1cc([C@@H]2c3cc4c(cc3[C@@H](O[C@@H]3O[C@@H]5CO[C@@H](c6cccs6)O[C@@H]5[C@H](O)[C@@H]3O)[C@H]3COC(=O)[C@H]23)OCO4)cc(OC)c1O`, the parasite growth, % of control (lower = inhibition) in [1] came out at 9.32%. Moreover, the growth, % of control in [2] came out at 5.8%. The cell viability, % of control (lower = more cytotoxic) in experiment [3] is 27.7%. Besides, in [4], the viability (% of control) is 5.23%. Further, the Potency result in [5], in [6] and in [10] was “inactive” each time. Further, the Potency in experiment [7] was 264 nM (active); in experiment [8], 148 nM (active); in [9], 29.6 nM (active).

On to `Nc1cccc2c1C(=O)N(C1CCC(=O)NC1=O)C2=O` (centres undefined), for which the parasite growth, % of control (lower = inhibition) in experiment [1] is 113%. The compound further gave a growth, % of control in experiment [2] of 49.9%. Also, in experiment [3], the cell viability, % of control (lower = more cytotoxic) was 52.1%. For the same compound, the viability (% of control) in experiment [4] was found to be 88.7%. The Potency result in experiment [5], in experiment [6], in experiment [7], in [8] and in [9] was “inactive” each time. In addition, in experiment [10], the Potency was 4.2 nM (active).

Take `CCN(CC)CCCCNc1ncc2c(n1)N(C)C(=O)N(c1c(Cl)c(OC)cc(OC)c1Cl)C2`: the parasite growth, % of control (lower = inhibition) in experiment [1] turned out to be 23.7%. In experiment [2], the growth, % of control turned out to be 11.3%. Further, the cell viability, % of control (lower = more cytotoxic) in experiment [3] was 138%. Also, the viability (% of control) in experiment [4] was determined as 50.4%. Besides, the Potency entry in experiment [5] and in [6] was “inactive” throughout. Moreover, the values for the Potency in [7], in [8] and in experiment [9] were 20900 nM (active), 20900 nM (active) and 18700 nM (active), respectively.

With `CCCCCCCCCCCCCCCC(=O)OC[C@@H](NC(=O)C(Cl)Cl)[C@H](O)c1ccc([N+](=O)[O-])cc1`, the parasite growth, % of control (lower = inhibition) in [1] is 135%. Besides, in experiment [2], the growth, % of control came out at 112%. Moreover, the cell viability, % of control (lower = more cytotoxic) in [3] is 132%. For the same compound, the viability (% of control) in [4] was 117%. Further, the Potency entry in [5], in experiment [6], in [7], in experiment [8], in experiment [9] and in experiment [10] was “inactive” each time.

As to `COc1cc(OC)c(C=CS(=O)(=O)Cc2ccc(OC)c(NCC(=O)O)c2)c(OC)c1`, the parasite growth, % of control (lower = inhibition) in experiment [1] was 77.6%. In addition, the growth, % of control in [2] amounted to 68.2%. Besides, the cell viability, % of control (lower = more cytotoxic) in experiment [3] came to 5.33%. The viability (% of control) in [4] was found to be 8.09%. The Potency result in experiment [5] and in experiment [6] was “inactive” each time. The Potency in experiment [7] was 93.5 nM (active); in experiment [8], 187 nM (active); in experiment [9], 235 nM (active); in experiment [10], 52.6 nM (active).
